# Results reported in the supplement of paper PMC8728848.
# Many of the other results were omitted from the sample, so the strongest signals are more common in it than they were.
# How the values were obtained:
# Experiment in all cases: glycan array binding signal (z-score within array); higher = stronger binding
# Details in all cases: glycan notation: IUPAC condensed, linker removed
# [1] = target: Fuc(a1-2)Gal(b1-4)GlcNAc(b1-6)GalNAc
# How it was run: (§1)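 From the Consortium for Functional Glycomics database, 3228 arrays were curated, keeping only those whose protein sequence was available. Binding is given as a within-array Z-score averaged across arrays sharing a protein sequence and across linkers. Negative Z-scores can be read as non-binding.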
# [2] = target: Fuc(a1-2)[Gal(a1-3)]Gal(b1-3)GalNAc
# How it was run: as §1
# [3] = target: Fuc(a1-2)[Gal(a1-3)]Gal(b1-3)GlcNAc
# How it was run: as §1
# [4] = target: Fuc(a1-2)[Gal(a1-3)]Gal(b1-3)GlcNAc(b1-2)Man(a1-3)[Fuc(a1-2)[Gal(a1-3)]Gal(b1-3)GlcNAc(b1-2)Man(a1-6)]Man(b1-4)GlcNAc(b1-4)[Fuc(a1-6)]GlcNAc
# How it was run: as §1
# [5] = target: Fuc(a1-2)[Gal(a1-3)]Gal(b1-4)GlcNAc(b1-3)[Fuc(a1-2)[Gal(a1-3)]Gal(b1-4)GlcNAc(b1-6)]GalNAc
# How it was run: as §1
# [6] = target: Fuc(a1-2)[GalNAc(a1-3)]Gal(b1-4)GlcNAc(b1-3)[Fuc(a1-2)[GalNAc(a1-3)]Gal(b1-4)GlcNAc(b1-6)]GalNAc
# How it was run: as §1
# [7] = target: Fuc(a1-3)[Gal(b1-4)]GlcNAc(b1-3)Gal(b1-4)[Fuc(a1-3)]GlcNAc(b1-3)Gal(b1-4)[Fuc(a1-3)]GlcNAc
# How it was run: as §1
# [8] = target: Gal(a1-3)Gal(b1-3)[Fuc(a1-4)]GlcNAc(b1-2)Man(a1-3)[Gal(a1-3)Gal(b1-3)[Fuc(a1-4)]GlcNAc(b1-2)Man(a1-6)]Man(b1-4)GlcNAc(b1-4)GlcNAc
# How it was run: as §1
# [9] = target: Gal(b1-3)GalNAc(b1-3)Gal(a1-4)Gal(b1-4)Glc
# How it was run: as §1
# [10] = target: Gal(b1-3)GlcNAc(a1-3)Gal(b1-4)GlcNAc
# How it was run: as §1
# [11] = target: Gal(b1-3)GlcNAc(b1-2)Man(a1-3)[GlcNAc(b1-4)][Gal(b1-3)GlcNAc(b1-2)Man(a1-6)]Man(b1-4)GlcNAc(b1-4)GlcNAc
# How it was run: as §1
# [12] = target: Gal(b1-3)GlcNAc(b1-3)Gal(b1-4)Glc
# How it was run: as §1
# [13] = target: Gal(b1-3)[Fuc(a1-4)]GlcNAc(b1-2)Man
# How it was run: as §1
# [14] = target: Gal(b1-3)[Neu5Ac(a2-6)]GlcNAc(b1-4)Gal(b1-4)Glc
# How it was run: as §1
# [15] = target: Gal(b1-4)GlcNAc
# How it was run: as §1
# [16] = target: Gal(b1-4)GlcNAc(b1-2)Man(a1-6)[GlcNAc(b1-2)Man(a1-3)]Man(b1-4)GlcNAc(b1-4)GlcNAc
# How it was run: as §1
# [17] = target: Gal(b1-4)GlcNAc(b1-2)[Gal(b1-4)GlcNAc(b1-4)]Man(a1-3)[GlcNAc(b1-4)][Gal(b1-4)GlcNAc(b1-2)Man(a1-6)]Man(b1-4)GlcNAc(b1-4)GlcNAc
# How it was run: as §1
# [18] = target: Gal(b1-4)GlcNAc(b1-3)Gal(b1-4)GlcNAc(b1-3)Gal(b1-4)GlcNAc(b1-2)Man(a1-3)[Gal(b1-4)GlcNAc(b1-3)Gal(b1-4)GlcNAc(b1-3)Gal(b1-4)GlcNAc(b1-2)Man(a1-6)]Man(b1-4)GlcNAc(b1-4)[Fuc(a1-6)]GlcNAc
# How it was run: as §1
# [19] = target: Gal(b1-4)GlcNAc(b1-3)Gal(b1-4)GlcNAc(b1-3)Gal(b1-4)GlcNAc(b1-3)Gal(b1-4)GlcNAc(b1-2)Man(a1-3)[Gal(b1-4)GlcNAc(b1-3)Gal(b1-4)GlcNAc(b1-3)Gal(b1-4)GlcNAc(b1-3)Gal(b1-4)GlcNAc(b1-2)Man(a1-6)]Man(b1-4)GlcNAc(b1-4)[Fuc(a1-6)]GlcNAc
# How it was run: as §1
# [20] = target: Gal(b1-4)GlcNAc(b1-3)Gal(b1-4)GlcNAc(b1-3)Gal(b1-4)GlcNAc(b1-3)Gal(b1-4)GlcNAc(b1-2)[Gal(b1-4)GlcNAc(b1-3)Gal(b1-4)GlcNAc(b1-3)Gal(b1-4)GlcNAc(b1-3)Gal(b1-4)GlcNAc(b1-6)]Man(a1-6)[Gal(b1-4)GlcNAc(b1-3)Gal(b1-4)GlcNAc(b1-3)Gal(b1-4)GlcNAc(b1-3)Gal(b1-4)GlcNAc(b1-2)Man(a1-3)]Man(b1-4)GlcNAc(b1-4)[Fuc(a1-6)]GlcNAc
# How it was run: as §1
# [21] = target: Gal(b1-4)GlcNAc(b1-3)Gal(b1-4)GlcNAc(b1-3)Gal(b1-4)GlcNAc(b1-3)Gal(b1-4)GlcNAc(b1-3)Gal(b1-4)GlcNAc(b1-2)Man(a1-3)[Gal(b1-4)GlcNAc(b1-3)Gal(b1-4)GlcNAc(b1-3)Gal(b1-4)GlcNAc(b1-3)Gal(b1-4)GlcNAc(b1-3)Gal(b1-4)GlcNAc(b1-2)Man(a1-6)]Man(b1-4)GlcNAc(b1-4)[Fuc(a1-6)]GlcNAc
# How it was run: as §1
# [22] = target: Gal(b1-6)Gal
# How it was run: as §1
# [23] = target: Gal3S(b1-3)GalNAc
# How it was run: as §1
# [24] = target: Gal3S(b1-4)[Fuc(a1-3)]Glc6S
# How it was run: as §1
# [25] = target: Gal6S(b1-4)Glc
# How it was run: as §1
# [26] = target: Gal6S(b1-4)GlcNAc6S
# How it was run: as §1
# [27] = target: GalNAc(b1-4)GlcNAc6S
# How it was run: as §1
# [28] = target: Glc(a1-6)Glc(a1-6)Glc
# How it was run: as §1
# [29] = target: GlcA(b1-3)Gal
# How it was run: as §1
# [30] = target: GlcNAc(a1-4)Gal(b1-4)GalNAc
# How it was run: as §1
# [31] = target: GlcNAc(b1-2)Man(a1-3)[GlcNAc(b1-4)][GlcNAc(b1-2)Man(a1-6)]Man(b1-4)GlcNAc(b1-4)[Fuc(a1-6)]GlcNAc
# How it was run: as §1
# [32] = target: GlcNAc(b1-2)[GlcNAc(b1-4)]Man(a1-3)[GlcNAc(b1-4)][GlcNAc(b1-2)Man(a1-6)]Man(b1-4)GlcNAc(b1-4)GlcNAc
# How it was run: as §1
# [33] = target: GlcNAc(b1-2)[GlcNAc(b1-6)]Man(a1-6)[GlcNAc(b1-2)Man(a1-3)]Man(b1-4)GlcNAc(b1-4)[Fuc(a1-6)]GlcNAc
# How it was run: as §1
# [34] = target: GlcNAc(b1-3)Gal(b1-4)GlcNAc(b1-2)[GlcNAc(b1-3)Gal(b1-4)GlcNAc(b1-6)]Man(a1-6)[GlcNAc(b1-3)Gal(b1-4)GlcNAc(b1-2)Man(a1-3)]Man(b1-4)GlcNAc(b1-4)GlcNAc
# How it was run: as §1
# [35] = target: GlcNAc(b1-3)Gal(b1-4)GlcNAc(b1-3)Gal(b1-4)GlcNAc(b1-2)Man(a1-3)[GlcNAc(b1-3)Gal(b1-4)GlcNAc(b1-3)Gal(b1-4)GlcNAc(b1-2)Man(a1-6)]Man(b1-4)GlcNAc(b1-4)GlcNAc
# How it was run: as §1
# [36] = target: GlcNAc(b1-3)Gal(b1-4)GlcNAc(b1-3)[GlcNAc(b1-3)Gal(b1-4)GlcNAc(b1-3)]GalNAc
# How it was run: as §1
# [37] = target: Kdn(a2-6)Gal(b1-4)GlcNAc
# How it was run: as §1
# [38] = target: Neu5Ac(a2-3)Gal(b1-3)GlcNAc(b1-6)GalNAc
# How it was run: as §1
# [39] = target: Neu5Ac(a2-3)Gal(b1-3)GlcNAc6S
# How it was run: as §1
# [40] = target: Neu5Ac(a2-3)Gal(b1-3)[Neu5Ac(a2-6)]GlcNAc(b1-3)[Fuc(a1-3)[Gal(b1-4)]GlcNAc(b1-6)]Gal(b1-4)Glc
# How it was run: as §1
# [41] = target: Neu5Ac(a2-3)Gal(b1-4)Glc
# How it was run: as §1
# [42] = target: Neu5Ac(a2-3)Gal(b1-4)GlcNAc(b1-3)Gal(b1-3)GlcNAc
# How it was run: as §1
# [43] = target: Neu5Ac(a2-3)Gal(b1-4)GlcNAc(b1-6)[Gal(b1-3)]GalNAc
# How it was run: as §1
# [44] = target: Neu5Ac(a2-3)GalNAc
# How it was run: as §1
# [45] = target: Neu5Ac(a2-6)Gal(b1-4)GlcNAc(b1-2)Man(a1-3)Man(b1-4)GlcNAc(b1-4)GlcNAc
# How it was run: as §1
# [46] = target: Neu5Ac(a2-8)Neu5Ac(a2-3)Gal(b1-3)GalNAc(b1-4)[Neu5Ac(a2-8)Neu5Ac(a2-3)]Gal(b1-4)Glc
# How it was run: as §1
# [47] = target: Neu5Ac(a2-8)Neu5Ac(a2-8)Neu5Ac
# How it was run: as §1
# [48] = target: Neu5Gc(a2-3)Gal(b1-4)GlcNAc
# How it was run: as §1
binder,measurement,setting,value
"Sebin1 (Coprinopsis cinerea), A8PEE3 (protein) MTSPFYAHIHNVQDDNTWRFTLIFANRATADEWWRAISEAPANTSIAKSITRVTPQYYTHDVNIWNIWNFFADGNIKSISERFRGRLFIVLENDRGGRGITVIPPVPIVDHVSGNWFYIRSKTAPHLFWYYDERRSSIYASKEKRTRFKISIRNPSSQTPKNAIMINTDDVTIHIKENLYVGVDNNLGHIIPTRAYRTFKFGELESGAIAGFDVVENIEERCSSTFDGASLSISGPDSSSPGEPWELV",glycan array binding signal (z-score),[1],4.71
same,glycan array binding signal (z-score),[2],-0.147
same,glycan array binding signal (z-score),[3],-0.29
same,glycan array binding signal (z-score),[4],2.8
same,glycan array binding signal (z-score),[5],3.52
same,glycan array binding signal (z-score),[6],1.28
same,glycan array binding signal (z-score),[7],-0.039
same,glycan array binding signal (z-score),[8],2.45
same,glycan array binding signal (z-score),[9],0.187
same,glycan array binding signal (z-score),[10],-0.485
same,glycan array binding signal (z-score),[11],2.39
same,glycan array binding signal (z-score),[12],-0.671
same,glycan array binding signal (z-score),[13],0.391
same,glycan array binding signal (z-score),[14],0.647
same,glycan array binding signal (z-score),[15],-0.703
same,glycan array binding signal (z-score),[16],-0.684
same,glycan array binding signal (z-score),[17],0.136
same,glycan array binding signal (z-score),[18],13.4
same,glycan array binding signal (z-score),[19],6.4
same,glycan array binding signal (z-score),[20],2.44
same,glycan array binding signal (z-score),[21],2.62
same,glycan array binding signal (z-score),[22],0.332
same,glycan array binding signal (z-score),[23],-0.501
same,glycan array binding signal (z-score),[24],0.696
same,glycan array binding signal (z-score),[25],0.006
same,glycan array binding signal (z-score),[26],0.222
same,glycan array binding signal (z-score),[27],0.053
same,glycan array binding signal (z-score),[28],-0.354
same,glycan array binding signal (z-score),[29],-0.505
same,glycan array binding signal (z-score),[30],-0.32
same,glycan array binding signal (z-score),[31],-0.296
same,glycan array binding signal (z-score),[32],2.33
same,glycan array binding signal (z-score),[33],-0.058
same,glycan array binding signal (z-score),[34],-0.792
same,glycan array binding signal (z-score),[35],0.145
same,glycan array binding signal (z-score),[36],-0.696
same,glycan array binding signal (z-score),[37],-0.282
same,glycan array binding signal (z-score),[38],-0.335
same,glycan array binding signal (z-score),[39],-0.146
same,glycan array binding signal (z-score),[40],-0.727
same,glycan array binding signal (z-score),[41],3.86
same,glycan array binding signal (z-score),[42],-0.415
same,glycan array binding signal (z-score),[43],2.49
same,glycan array binding signal (z-score),[44],-0.458
same,glycan array binding signal (z-score),[45],-0.4
same,glycan array binding signal (z-score),[46],-0.152
same,glycan array binding signal (z-score),[47],-0.546
same,glycan array binding signal (z-score),[48],-0.074
